Whole data set: some 59,000 sequences, median the read-out near -0.00055, cut for the lowest 2% near -2. This excerpt belongs to a sample that is enriched for the lowest values.
Assay: Identification of proteins required for the processing of the EWS-FLI1 nascent transcript;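 further: robust z of luciferase light less the median z of siRNAs with the same seed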
Conditions: TC32 Ewing sarcoma NR0B1-luc vs CMV-luc (EWS-FLI1 target promoter against control promoter), 48 h; screened at 20 nM (by protocol)
Description: Ewing sarcoma (ES) cells depend on the EWS-FLI1 fusion transcription factor for cell survival. Using an assay of EWS-FLI1 activity and genome-wide siRNA screening we have identified proteins required for the processing of the EWS-FLI1 nascent transcript. Parallel genome-wide siRNA-mediated RNAi screens were conducted in Ewing sarcoma TC32 cell lines expressing a luciferase (luc) reporter protein driven by either the promoter of the EWS-FLI1 target gene NR0B1 (TC32-NR0B1-luc) or the CMV promoter (TC32-CMV-luc). Luciferase activity was assessed 48 hours post siRNA-transfection.
Twenty microl of serum-free media containing Lipofectamine RNAiMax (0.05 microl) was added to wells containing siRNA (0.8 pmol). Lipid and siRNA were allowed to complex for 45 min at ambient temperature before addition of 600 cells in RPMI-1640, 20% FBS to yield final transfection mixtures containing 20 nM siRNA in RPMI-1640, 10% FBS. Luciferase expression was measured using OneGlo (Promega, Madison, WI). The genome-wide screening campaign was conducted using Ambion's human genome library version 4.1 (Ambion, Austin TX). This library targets approximately 21000 human genes, three siRNAs per gene. Each siRNA is arrayed in an individual well of a 384-well plate. Parallel transfections were conducted in TC32-NR0B1-luc and TC32-CMV-luc cell lines and luciferase expression (OneGlo, Promega) was assayed 48 h later on a PerkinElmer Envision 2104 Multilabel plate reader (PerkinElmer, Waltham, MA). Qiagen's AllStars Negative control was incorporated on all screening plates for normalization (16 wells per plate). Qiagen, Germantown, MDsiGL4 was incorporated as a positive transfection control (16 wells per plate) on all plates. […] The raw luciferase data for the NR0B1- and CMV-luc screens were normalized and z-score-MAD transformed using standard methods (Chung et al., 2008). The miRNA-like seed sequence of every siRNA was determined and the median z-score for all siRNA sequences with the same seed sequence was calculated. This z-score was subtracted from the z-score associated with each siRNA with that seed sequence to generate a seed-adjusted z-score value (Z) that was used when the results for the three siRNAs corresponding to each gene were compared (Marine et al., 2012)

Sequence | seed-corrected z-score
UGCAUAGACAAGGCAGUCG against ZNRF2 | -2.35
AGAGAAUAAAGAGCUGGAC against TMEM79 | 0.267
UGAUGAUUAUCUUUGAAUG against IGFBP3 | 0.761
UUCUCAGAAACUGCACGGC against SYNGR4 | 0.497
UUAGAGAAUAUGCCCAUGA against FGD3 | -1.11
UUCUUGAACUGUCUAAACC against CERKL | 0.919
UCAUUGUUCAAGGUCAUUC against ABTB2 | 0.182
UUCAGGGCGAGGUAAUCCU against HLA-G | -0.165
AUCUGGUUGCUUUUUAUCC against FAM60A | -3.49
UUUCAUAUGUGAAUCCUCC against TCN2 | 0.641
UAACCGACUGGGUAGAGCG against EMC4 | 0.348
UAAGCACGAACAGUUAUAG against USP47 | 0.264
UGUGCGACUGGAGAAUGCG against KRT81 | -0.00183
UUAGGUGCACCAGUAAGAG against PEX2 | -1.19
AAAGCUUCCCUCAACUUGC against TAS2R9 | -0.00509
CAGGUAGAACGUGUCGUCC against ENDOG | 0.88
UAAUAUCCGGUAAGAAUCC against DDB2 | -0.365
UUAAUGAACACAAGCAUGU against RPL23AP14 | 0.756
UUAUGCUUAGGUAACUUGC against AADACL3 | -3.87
UUCACAACAGGGUGGAGCC against FAM110A | -0.481
UUGAGAGUAGAGACUGAGC against MKL2 | -0.474
UUAGCAUCCACGAUACCAC against CFAP47 | 0.706
AUAGGACUGACAGUGUUCA against STAC3 | 1.13

Sequence | seed-corrected z-score
UAGGGUACAUCGUAGGGAG against MYO15A | -0.369
UAUUGAAGCAACUAGGAUG against KIAA0754 | -0.869
UCACUUAGCAGGCUCUCUG against DDIT4L | -0.677
AUAAGAUUGGAAUUCGACG against ARL6 | 0.549
UUGUCUUUCCGGCUAAAGC against ZFP64 | -1.36
UAUAGGUAAGGAUUUCUGC against KRTAP9-2 | -0.397
UGUCGGAUGAGGUCAUUGC against TNS4 | -2.96
UUUAUUCCCAAAGGCUCUG against PTGER1 | -0.569
UAAGUUGUGAUGAUAGGUU against ZNF98 | -0.0973
UACAGCAUAAUCUCAUUUG against BPY2 | 0.91
UCCGGAGUAAGCUUCAACC against DHX9 | -0.429
UCAUUUUACCUCUUCCAUC against GADL1 | 0.676
AUCUUCAAUACUUGAAUCU against LINC00467 | -0.368
UUUGGUUUGAGCAGUCAAG against COMMD1 | -2.03
AUCGAUGAUAGCCUGCUCG against ANXA8L1 | -2.86
UUAGGGUCCCUCAUCUUCA against LOXL4 | 0.627
UAUCUGUGCAGUUAAGAUG against LOC401220 | -0.155
AAUACCUCAACAUUGAUCC against LILRA6 | 0.22
AAACUCAAAAUCCCGUUGC against ZC3H10 | 0.108
UCAGCAACAACGGAUAUCG against PLEKHG7 | -0.178
UAAGGUUAGGUUAGGAAUG against SH3BGRL3 | -0.0213
AAGGGUAUUGGGAUUGAGC against MAP3K13 | 0.023
ACAUCUGUCAGGGUCAUCG against NOD1 | -0.0205

Sequence | seed-corrected z-score
UCAGCUGAUAUCUUGUUGC against UBOX5 | 0.0283
UUCUUCAUGCGCAGUGUGG against INF2 | 0.288
UCCCUUUUAAGCAACCUAC against APOC3 | -0.83
UCACCGUUCCAUUCAAGUC against IKBKB | 0.0239
UUCAUUAUCAUCUAGGUGG against ACTR5 | -0.49
UGCAUUUCUAUAUUCAACC against TLE4 | -0.442
AGAUAGUACACUCAUAUGG against ZNF791 | -2.77
UUAUUGACACGAAUACAUC against BTG3 | 0.565
UUCCGUGUGAAACAGAUGG against ARMC4 | 0.434
UUCAGCUAUAAAGUAAAGC against IL18 | -13
UCUCUUUAAAGACUCCUCC against LPO | 0.133
UUUGAUAUGAUGUUCCACC against DDX50 | -0.378
UCCUGGAUACCUAACACCC against USP26 | 0.09
UUUGAUGAUCUGUAAGGCC against CNOT10 | -2.03
UCUGAGAUAACAGUUCCUG against LOC644681 | -0.647
AAAGCUGGAAUAAAUAGUC against DLX5 | -0.397
AAACUUAGUAGAGUUGUCC against LOC342541 | 0.528
UCUUCGUUCUUGUCGAUCU against MED15 | 2.07
AAUCUUCGUAAGACUAUCC against C9orf50 | -2.07
AUUGUAUACAGCGAGUUCU against GP1BA | 0.181
UAACUUGUUUGUUUACAAC against RPL21P62 | -3.04
